From PubChem BioAssay
A selection: hits, their analogues and other compounds. The true share with any hit is near 8.3%.
FMDV antiviral: antivirals against foot and mouth disease virus | FMDV antiviral cell-based qHTS | Potency, µM (doses to about 57.9 µM), for inactives: top-dose activity change, negative = inhibition, usual class: inhibitors | actives 1.2% (n = 410,000); calls by dose curve; tested in HEK293T cells; also: read-out not given here; potency is read from the fitted curve at half-maximal effect; nearly all actives have a fitted effect of over 45% in size
MARV entry inh: inhibitors of Marburg virus binding or cell entry; Potency, µM (highest dose often 37.8 µM), for the others: at the top dose activity change, negative = inhibition, hits mostly inhibitors; AID 540276; actives 1.8% (n = 300,000); Marburg virus pseudotyped entry inhibition, cell reporter; calls by dose curve; tested in HEK293 cells; also: potency is read from the fitted curve at half-maximal effect
FBPA Giardia inh: Giardia lamblia aldolase inhibition; purified Giardia FBPA; A8B2U2; Potency, µM (doses to about 59.6 µM), without a hit: top-dose activity, negative = inhibition, hits mostly inhibitors; actives 0.71% (n = 290,000); also: potency is read from the fitted curve at half-maximal effect; nearly all actives have a fitted effect of over 55% in size
Target sequence (A8B2U2 whole entry, looked up): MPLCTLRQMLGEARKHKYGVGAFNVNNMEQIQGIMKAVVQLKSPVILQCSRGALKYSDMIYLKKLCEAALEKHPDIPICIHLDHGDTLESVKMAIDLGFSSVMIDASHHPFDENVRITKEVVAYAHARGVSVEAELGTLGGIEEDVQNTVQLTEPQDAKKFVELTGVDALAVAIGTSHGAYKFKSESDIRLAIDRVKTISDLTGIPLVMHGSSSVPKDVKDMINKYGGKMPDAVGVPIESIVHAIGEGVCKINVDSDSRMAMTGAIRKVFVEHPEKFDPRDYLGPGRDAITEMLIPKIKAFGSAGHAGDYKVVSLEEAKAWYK
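Giardia FBPA (40 nM reagent) was preincubated 10 min at RT with compound (up to 57.5 uM final), then substrate plus GAPDH/TPI/NAD/arsenate coupling system with diaphorase/resazurin was added; resorufin fluorescence (525/598 nm) was read after 20 min.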
HCMV inh: blocks human cytomegalovirus replication; activity change, negative = inhibition, % at 57.5 µM; HFF cells, HCMV-luciferase reporter, 72 h; active compounds read low; actives 4.5% (n = 410,000); AID 1259415; in the data active = activity change below about -60%; inconclusive = no clear call, values can overlap the other calls; inactive = above about -39%
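Cell-based, HFFs, 1000 cells/well, 16 h 37C; cpds in DMSO + HCMV-luc, MOI 1 PFU/cell; 72 h 37C; OneGlo luminescence after 5 min RT; norm. to buffer vs Salinomycin 10uM.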
HCV inhibitor: inhibitors of hepatitis C virus infection; Potency, µM (top dose mostly 41.8 µM), for inactives: at the top dose activity change, negative = inhibition, actives largely listed as inhibitors; actives 3.4% (n = 340,000); Huh7.5.1 HCVcc-Cre infection, luciferase reporter, 44 h; AID 651820; also: potency is read from the fitted curve at half-maximal effect
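Cells (1,000/well) were plated 4 h before compound, then infected with HCVcc-Cre virus (~0.5 moi). After 44 h further culture, infection was read as luciferase luminescence following a 15 min substrate incubation at room temperature.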
Lassa entry inh: inhibitors of Lassa virus binding or cell entry; Lassa virus pseudotype entry inhibition, cell reporter; Potency, µM (series often up to 37.9 µM), inactives show at the highest dose activity change, negative = inhibition, most hits filed as inhibitors; actives 1.2% (n = 300,000); AID 540256; calls by dose curve; tested in HEK293 cells; also: potency is read from the fitted curve at half-maximal effect; nearly all actives have a fitted effect of over 50% in size
* = called active by the depositor; ? = inconclusive; . = no result shown; [ ] = remark or other dose. Unless noted, calls follow the shape of the dose curve; as a rule, active = well fitted curve in the direction sought with a large enough effect; inconclusive = small, poorly fitted or top-dose-only effect, or another doubt; inactive = no such curve, though single readings can be large; an effect the other way counts as inactive or inconclusive. % is scaled to controls: 0 for no effect and ±100 for the full control effect.

SMILES	FMDV antiviral	MARV entry inh	FBPA Giardia inh	HCMV inh	HCV inhibitor	Lassa entry inh
Brc1ccc(/C=N/Nc2nncc(-c3ccccc3)n2)o1	.	.	1%	?	.	.
COC(=O)c1cc2oc(C)cc2n1CC(=O)Nc1ccc(C(C)C)cc1	17%	?	.	-15	.	.
CC(=O)Nc1ccccc1OCC(=O)c1cc(C)n(Cc2cccs2)c1C	?	?	0%	-94*	?	-30%
O=C1C[C@@H](O)[C@@H](O)[C@H]2[C@@H]3C(=O)N(c4cccc(Oc5ccccc5)c4)C(=O)[C@@H]3CC[C@H]12	.	.	-1%[12.9 µM]	.	.	.
Cc1ccc(Nc2c(-c3ccc(O)cc3)nc3cccc(C)n23)cc1	17%	2%[46.1 µM]	.	59	.	-18%[46.1 µM]
Cc1cccc(Nc2nc(N)nc(CCl)n2)c1C	1%	?	0%	-96*	-75%	?
Cc1ccc(NC(=O)c2cnc(SCC(=O)NCC3CCCO3)n(C)c2=O)cc1C (centres undefined)	?	6%	.	5	4%	?
Cc1onc(-c2ccccc2)c1C(=O)NC(=S)NNC(=O)c1ccc(O)cc1	?	?	?	6	?	?
COC(=O)C/C=C\[C@@H](C)[C@@H](/C=N\O[C@@H](C)CN1CCCCc2nc(C)c(C)cc21)NS(=O)(=O)c1ccc(C)cc1	.	.	1%[12.9 µM]	.	.	.
COc1ccc(CNc2cccc3[nH]c(C(F)(F)F)nc23)cc1	-25%	-18%[46.1 µM]	-27%	-28	3.2µM*	20%[46.1 µM]
CC1CCC2C(=O)OC(CN=[N+]=[N-])CN2C1c1ccc(Br)cc1 (centres undefined)	.	.	-1%[12.9 µM]	.	.	.
c1cc2ccc3ccc(CN4CCOCC4)c4ccc(c1)c2c34	.	19%	-11%	12	10µM*	17%
O=C(NCc1ccc(Cl)cc1)C1CCCN(c2ncnc3onc(-c4ccc(F)cc4)c23)C1 (centres undefined)	-11%	.	.	8	.	-15%[46.1 µM]
O=C(NC1CC2CCCC(C1)N2Cc1ccccc1)c1cccc(F)c1 (centres undefined)	-9%	.	-7%	2	-9%	.
O=C(Nc1ccc(Cl)cc1)C(NS(=O)(=O)c1cccs1)c1ccccc1 (centres undefined)	0%	-24%[46.1 µM]	.	-4	.	?
CC(C)NC(=S)N1CCN(C/C=C/c2ccccc2)CC1	-14%	0%[46.1 µM]	-3%	-35	-10%	-4%
O=C(NN=Cc1ccccc1Cl)C(=O)Nc1cccc(C(F)(F)F)c1	.	.	.	-36	.	.
Fc1ccc(-c2noc3nc(NCC4CCCO4)ccc23)cc1 (centres undefined)	.	.	.	80	.	.
CC(C)N(C(=O)c1cc2c(Cl)nc3ccccc3c2s1)C1CCCCC1	-4%	6%[46.1 µM]	.	-4	.	10%[46.1 µM]
COc1cccc(CNCC(O)(c2ccc(Cl)cc2)c2ccc(Cl)cc2)c1	?	18µM*	0%	-3	-30%	-11%
Cc1ccc2nc(-c3ccc(NC(=O)COc4ccccc4)cc3)sc2c1	31%	.	.	40	.	10%[46.1 µM]
Cc1ccc(-n2nc3c(=O)n(C(C)C(=O)NCc4ccccc4Cl)nc(C)c3c2C)cc1 (centres undefined)	?	.	7%	-92*	?	.
CN(CC(=O)NC1CCCCCCC1)S(=O)(=O)c1cccc2cccnc12	-21%	.	-1%	-62*	-16%	.
Cc1ccc(NCC(=O)N/N=C/c2cccc(Oc3ccccc3)c2)cc1	?	4%	-9%	?	?	2.3µM*
O=C(CCCN1C(=O)/C(=C/c2cccs2)SC1=S)NNC(=O)c1cccnc1	2%	.	3%	?	-9%	.
COC(=O)[C@]1(Cc2ccccc2)N[C@H](c2ccc(-c3ccc(F)cc3)cc2)[C@@H]2C(=O)N(C)C(=O)[C@@H]21	?	.	.	2	11µM*	.
O=C(Nc1ccc(Cl)c(S(=O)(=O)N2CCOCC2)c1)c1cn2ccccc2n1	20µM*	31%[46.1 µM]	4%	-24	-29%	?
Cc1cc(C(F)(F)F)cc(NNC(=O)NC(=O)c2c(F)cccc2Cl)n1	-11%	7.1µM*	-2%	?	-15%	?
